Experimental data reported in PubChem BioAssay (EPA / NIEHS).
Records with an inconclusive call do not appear. Calls of active or inactive are those of the source. How the source made its calls: active means hit-call score of the fitted dose curve at least 0.9, where 1 is the maximum; inconclusive means response in the unintended direction; inactive means score below 0.9.

Tests used:
[1] = target: Cellular tumor antigen p53 (Homo sapiens) (UniProt P04637); experiment: TOX21_p53_BLA_p2_ratio: Tox21 HCT-116 p53 Agonism Beta-lactamase Assay, Ratio, Phase 2 (AID 2283592)
How it was run: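 An inducible beta-lactamase reporter in HCT116 cells signals p53 pathway activation. After 16 h chemical exposure at 37C, cells load CCF4-AM substrate for 2 h at room temperature; activity is the cleaved/uncleaved emission ratio relative to DMSO.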

[2] = target: Cellular tumor antigen p53 (Homo sapiens) (UniProt P04637); experiment: TOX21_p53_BLA_p3_ratio: Tox21 HCT-116 p53 Agonism Beta-lactamase Assay, Ratio, Phase 3 (AID 2283596)
How it was run: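 HCT116 p53-bla cells (4000/well) given compound in DMSO (217-fold dilution) after 5 h, incubated 16 h at 37C. CCF4-AM substrate 2 h at room temperature; 460/530 nm emission ratio, gain fitted against DMSO.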

[3] = TOX21_p53_BLA_p4_viability: Viability Assessment in the Tox21 HCT-116 p53 Agonism Beta-lactamase Assay, Phase 4 (AID 2283597);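 further: hits lower the luminescence signal meaning cytotoxicity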
How it was run: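 Compound exposure of HCT116 cells lasts 16 h at 37C, 5% CO2, with DMSO stocks diluted 217-fold. Cellular ATP is then quantified by CellTiter-Glo luminescence after 30 min at room temperature.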

[4] = target: Cellular tumor antigen p53 (Homo sapiens) (UniProt P04637); experiment: TOX21_p53_BLA_p4_ratio: Tox21 HCT-116 p53 Agonism Beta-lactamase Assay, Ratio, Phase 4 (AID 2283601)
How it was run: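 HCT116 cells carrying an inducible beta-lactamase reporter were plated at 4000 cells/well, rested 5 h, then exposed to compounds in DMSO (217-fold dilution) for 16 h at 37C. CCF4-AM substrate was loaded 2 h at room temperature; 460/530 nm emission ratio scored gain-of-signal versus DMSO.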

Measured: outcome

Cellular tumor antigen p53 (Homo sapiens), sequence (P04637 whole entry, looked up): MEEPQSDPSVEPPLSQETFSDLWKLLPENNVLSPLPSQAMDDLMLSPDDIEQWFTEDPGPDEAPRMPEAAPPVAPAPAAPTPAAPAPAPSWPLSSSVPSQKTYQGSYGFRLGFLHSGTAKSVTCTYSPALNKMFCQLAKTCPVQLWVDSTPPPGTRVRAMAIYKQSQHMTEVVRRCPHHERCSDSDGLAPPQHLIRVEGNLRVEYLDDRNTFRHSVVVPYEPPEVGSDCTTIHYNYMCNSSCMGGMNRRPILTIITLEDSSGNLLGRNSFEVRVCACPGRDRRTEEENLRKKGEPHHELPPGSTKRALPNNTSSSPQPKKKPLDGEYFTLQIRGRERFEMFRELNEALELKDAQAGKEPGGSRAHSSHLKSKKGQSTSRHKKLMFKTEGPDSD

C[C@]12CC[C@H]3[C@@H](CCC4=C(O)C(=O)CC[C@@H]43)[C@@H]1CC[C@@H]2OC(=O)CCC1CCCC1
inactive: all assays above
